# Compounds without any hit were thinned out: in the full panel of roughly 83,000, 20% have a hit.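 The endpoint reported here, percent growth, reads 100 for growth as untreated, 0 for no net growth and -100 for all cells dead.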 The source made the active and inactive calls. How the source made its calls: active means growth percent below 10; inactive means the rest.
# Tested on: UACC-257 melanoma
# Experiment: NCI-60 one-dose screen, 48 h (100 = growth as untreated, 0 = no growth, -100 = all killed)
# Conditions: 10 µM unless noted
row,Compound,growth
1,CN(C)c1ccc(/C=C/c2n(Cc3ccc4ccccc4c3)c3ccccc3[n+]2Cc2ccc3ccccc3c2)cc1,-74.3% (active)
2,Cc1nn(-c2ccccc2)c2nc(C)n(CC(=O)N/N=C/c3ccccc3O)c(=O)c12,2.59% (active)
3,CC1=C(C)C(=O)C(N2CCSCC2)=CC1=O,93.2% (inactive)
4,NC(=O)c1ccc(-c2ccc3ncnc(N4CCc5cc(F)c(Cl)cc54)c3c2)cn1,110% (inactive)
5,Cn1ncc2c(N)nc(Oc3ccccc3-c3ccccc3)nc21,63.5% (inactive)
6,C=CC[n+]1cccc2c3ccccc3ccc21,20.9% (inactive)
7,COc1ccc2nc(NC(=O)c3ccc(N(C)C)cc3)sc2c1,80.6% (inactive)
8,O=C(N/N=C/c1ccoc1)c1[nH]c2ccc(Br)cc2c1-c1ccccc1,-78.1% (active)
9,O=C(Nc1ccc(-c2ccc3c(c2)NC(=O)/C3=C\c2ccc[nH]2)cc1)Nc1ccc(Cl)c(C(F)(F)F)c1,24.5% (inactive)
10,CN1C(=O)/C(=C/c2ccco2)S/C1=N/c1nccs1,117% (inactive)
11,COc1cccc2nc(Nc3cccc(NC(=O)c4ccc(CN5CCN(C)CC5)c(C(F)(F)F)c4)c3)ccc12,-83.1% (active)
12,Fc1cccc(CNc2nc(SCCN3CCOCC3)nc3c2cnn3CC(Cl)c2ccc(Br)cc2)c1 (configuration not stated),20.1% (inactive)
13,CCCCNc1ccc2c3c(cccc13)C(=O)N(c1cccc(-c3nn(-c4ccccc4)cc3-c3nc4ccccc4s3)c1)C2=O,113% (inactive)
14,N/C(=N\c1nc2ccccc2s1)NC(=O)Nc1ccccc1[N+](=O)[O-],60.1% (inactive)
15,Cc1ccc(C(=O)Nc2cc(-c3ccncc3)cc(C(F)(F)F)c2)cc1C#Cc1cnc2cccnn12,40.9% (inactive)
16,CCN1C(=O)N(CC)C2NNC(Sc3c(C(=O)O)c4ccccc4n(CCC(C)C)c3=O)=NC21 (configuration not stated),40% (inactive)
17,CC1=C(C(=O)OCc2ccccc2)C(c2ccc(N(C)C)cc2)n2c(nc3ccccc32)N1 (configuration not stated),85.7% (inactive)
18,COc1cc(/C=C/C(=O)c2cnn(-c3cc(=O)[nH]c4ccc(Br)cc34)c2C)cc(OC)c1OC,-30.3% (active)
19,S=C(Nc1ccc(OCc2nc3ccc(Cl)cc3[nH]2)cc1)NC1CCCCC1,33.3% (inactive)
20,Nc1nn2c(-c3cc4cc(Br)ccc4oc3=O)ccnc2c1N=Nc1ccc(S(N)(=O)=O)cc1,101% (inactive)
21,CCN(C(=O)CN1C(=O)/C(=C/c2ccco2)SC1=S)C1CCS(=O)(=O)C1 (configuration not stated),98.2% (inactive)
22,Cn1cc(Nc2ncnc(-c3ccc(N4CCCC4)c(C#N)c3)n2)cn1,94% (inactive)
23,O=C1Nc2ccccc2/C1=C\c1ccc(OCC(=O)c2ccc(Br)cc2)cc1,73.6% (inactive)
24,COc1cc(CNC(=O)C[C@H](C)CCC=C(C)C)ccc1OCc1cn(-c2ccc(Br)cc2)nn1,86.3% (inactive)

# Tested on: M14 melanoma
# Experiment: as above
# Conditions: 10 µM unless noted
row,Compound,growth
1,CN(C(=O)CN1C(=O)/C(=C/c2ccco2)SC1=S)C1CCS(=O)(=O)C1 (configuration not stated),94.6% (inactive)
2,O=C(c1ccc(Cl)cc1)C1[C@H](c2ccccc2Cl)[C@@H](c2ccccc2)NC12C(=O)Nc1ccccc12 (some centres not stated),-75.7% (active)
3,Cc1ccc(Nc2nnc(-c3c[nH]c4ccccc34)o2)c(C)c1,15.6% (inactive)
4,Cc1ccccc1NC(=O)c1cccc(NC(=O)CCl)c1,50.5% (inactive)
5,Clc1ccc(CNc2nc(SCCN3CCOCC3)nc3c2cnn3CC(Cl)c2ccc(Br)cc2)cc1 (configuration not stated),37.2% (inactive)
6,CCc1ccc(SC2c3cc(OC)ccc3Oc3nc(N)c(C#N)c(N)c32)cc1 (configuration not stated),-14.1% (active)
7,O=C(N/N=C/c1ccc(B(O)O)s1)c1[nH]c2ccc(Br)cc2c1-c1ccccc1,-67.4% (active)
8,CCN1C(=O)N(CC)C2NNC(Sc3c(C(=O)O)c4ccccc4n(CC(C)C)c3=O)=NC21 (configuration not stated),22.4% (inactive)
9,COc1ccc(/C=C/c2nc3ccccc3c(=O)n2CC(=O)Nc2ccccc2)cc1,46.4% (inactive)
10,COc1ccc2[nH]c(=O)c(CSc3ccccc3Nc3nccc(-c4ccc5c(c4)OCO5)n3)cc2c1,91.5% (inactive)
11,Cc1ccc(Cl)cc1NC(=O)N/C(N)=N/c1nc2ccccc2s1,-17.1% (active)
12,COc1ccc(OC)c(Cn2cc(C#N)c(N)c2C(=O)c2ccc(Br)cc2)c1,33.8% (inactive)
13,Cc1ccc(-c2cc(-c3ccccc3)[nH]c(=O)c2C#N)cc1,111% (inactive)
14,Cc1ccc(C(C(=O)NC2CCCCC2)N(Cc2ccccc2Cl)C(=O)c2ccc(CN3CCOCC3)o2)o1 (configuration not stated),98.6% (inactive)
15,CN(C)c1ccc(/C=C/c2n(Cc3ccc4ccccc4c3)c3ccccc3[n+]2Cc2ccc3ccccc3c2)cc1,-69.2% (active)
16,Cc1nn(-c2ccccc2)c2nc(C)n(CC(=O)N/N=C/c3ccccc3O)c(=O)c12,2.09% (active)
17,CC1=C(C)C(=O)C(N2CCSCC2)=CC1=O,95.4% (inactive)
18,NC(=O)c1ccc(-c2ccc3ncnc(N4CCc5cc(F)c(Cl)cc54)c3c2)cn1,70.2% (inactive)
19,Cn1ncc2c(N)nc(Oc3ccccc3-c3ccccc3)nc21,13.6% (inactive)

row,Compound,growth
1,C=CC[n+]1cccc2c3ccccc3ccc21,65.9% (inactive)
2,COc1ccc2nc(NC(=O)c3ccc(N(C)C)cc3)sc2c1,87.4% (inactive)
3,O=C(N/N=C/c1ccoc1)c1[nH]c2ccc(Br)cc2c1-c1ccccc1,-84.6% (active)
4,O=C(Nc1ccc(-c2ccc3c(c2)NC(=O)/C3=C\c2ccc[nH]2)cc1)Nc1ccc(Cl)c(C(F)(F)F)c1,54.8% (inactive)
5,CN1C(=O)/C(=C/c2ccco2)S/C1=N/c1nccs1,117% (inactive)
6,COc1cccc2nc(Nc3cccc(NC(=O)c4ccc(CN5CCN(C)CC5)c(C(F)(F)F)c4)c3)ccc12,-85.2% (active)
7,Fc1cccc(CNc2nc(SCCN3CCOCC3)nc3c2cnn3CC(Cl)c2ccc(Br)cc2)c1 (configuration not stated),28% (inactive)
8,CCCCNc1ccc2c3c(cccc13)C(=O)N(c1cccc(-c3nn(-c4ccccc4)cc3-c3nc4ccccc4s3)c1)C2=O,99.6% (inactive)
9,N/C(=N\c1nc2ccccc2s1)NC(=O)Nc1ccccc1[N+](=O)[O-],16.3% (inactive)
10,Cc1ccc(C(=O)Nc2cc(-c3ccncc3)cc(C(F)(F)F)c2)cc1C#Cc1cnc2cccnn12,8.59% (active)
11,CCN1C(=O)N(CC)C2NNC(Sc3c(C(=O)O)c4ccccc4n(CCC(C)C)c3=O)=NC21 (configuration not stated),12.1% (inactive)
12,CC1=C(C(=O)OCc2ccccc2)C(c2ccc(N(C)C)cc2)n2c(nc3ccccc32)N1 (configuration not stated),80.4% (inactive)
13,COc1cc(/C=C/C(=O)c2cnn(-c3cc(=O)[nH]c4ccc(Br)cc34)c2C)cc(OC)c1OC,-49.8% (active)
14,S=C(Nc1ccc(OCc2nc3ccc(Cl)cc3[nH]2)cc1)NC1CCCCC1,-37.2% (active)
15,Nc1nn2c(-c3cc4cc(Br)ccc4oc3=O)ccnc2c1N=Nc1ccc(S(N)(=O)=O)cc1,62.2% (inactive)
16,CCN(C(=O)CN1C(=O)/C(=C/c2ccco2)SC1=S)C1CCS(=O)(=O)C1 (configuration not stated),97.3% (inactive)
17,Cn1cc(Nc2ncnc(-c3ccc(N4CCCC4)c(C#N)c3)n2)cn1,53.5% (inactive)
18,O=C1Nc2ccccc2/C1=C\c1ccc(OCC(=O)c2ccc(Br)cc2)cc1,73.1% (inactive)
19,COc1cc(CNC(=O)C[C@H](C)CCC=C(C)C)ccc1OCc1cn(-c2ccc(Br)cc2)nn1,97.2% (inactive)

# Source: PubChem BioAssay (NCI)
